# Inconclusive results are not listed. Unmarked numbers belong to inactive results. Activity calls are given as the source filed them. Calls follow the shape of the dose curve; as a rule, active = well fitted cell-killing curve with a large enough effect; inconclusive = small, poorly fitted or top-dose-only effect, or effect the other way; inactive = no such curve, though single readings can be large or run the other way. *1 amine or outer side, *2 acyl side, *3 side chain or, on linkers, in order; H or OH if unused. Where a SMILES comes first, the peptide text is derived from it. Bridges are numbered along the chain shown (N, C = ends). Roman numbers before positions name the chains, in order. [ ]: non-standard residue; d: D form. Actinocin(9to1) = Cc1c2oc3c(C)ccc(C(=O)[*:1])c3nc-2c(C(=O)[*:2])c(N)c1=O; NMeV = CN[C@H](C(=O)O)C(C)C; Sar = CNCC(=O)O
# System: Tov-21-G
# Experiment: Confirmatory qHTS for gynecologic anti-cancer compounds from libraries of approved drugs and bioactive compounds; also: nearly all actives have a fitted effect of over 55% in size
# Details: gynecologic cancer cell panel viability, ATPlite luminescence, 48 h; series mostly up to 57.7 µM; activity change, negative = viability loss: at the top concentration
# In short: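 ATPlite luminescence read-out of cell viability; IC50 from 11-point 1:3 titrations, 57.5 uM to 0.977 nM, 48 h compound exposure at 37 C, 5% CO2. Cells seeded at 1,000/well 16 h before dosing.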
# % is scaled to controls: 0 for no effect and ±100 for the full control effect; potency is read from the fitted curve at half-maximal effect.
SMILES,"activity change, negative = viability loss [%]",Potency
CN(C)/N=N/c1nc[nH]c1C(N)=O,27.2,–
CCN(CC)CCNC(=O)c1c(C)[nH]c(/C=C2\C(=O)Nc3ccc(F)cc32)c1C,–,11.2 µM (active)
Nc1ccccc1NC(=O)c1ccc(CNC(=O)OCc2cccnc2)cc1,–,7.69 µM (active)
CCN(CC)CCCC(C)Nc1c2ccc(Cl)cc2nc2ccc(OC)cc12 (configuration not stated),–,30.6 µM (active)
CC(C)C[C@H](NC(=O)[C@H](CCc1ccccc1)NC(=O)CN1CCOCC1)C(=O)N[C@@H](Cc1ccccc1)C(=O)N[C@@H](CC(C)C)C(=O)[C@@]1(C)CO1,–,2.17 µM (active)
Nc1ccccc1NC(=O)c1ccc(CNc2nccc(-c3cccnc3)n2)cc1,–,2.43 µM (active)
Cn1c(=O)c(F)c(Nc2ccc(I)cc2F)c2c(=O)n(CC(O)CO)cnc21 (configuration not stated),–,2.73 µM (active)
Cc1cc(Nc2cc(N3CCN(C)CC3)nc(/C=C/c3ccccc3)n2)n[nH]1,–,1.72 µM (active)
CCn1cc(-c2ccnc3[nH]c(-c4cccc(CN(C)C)c4)cc23)c(-c2ccc(NC(=O)N(C)C)cc2)n1,–,7.49 µM (active)
Nc1ccc(-c2ccc3ncc4ccc(=O)n(-c5cccc(C(F)(F)F)c5)c4c3c2)cn1,–,3.43 µM (active)
Cc1ccc(-n2[nH]c(C)c(N=Nc3cccc(-c4cccc(C(=O)O)c4)c3O)c2=O)cc1C,16.8,–
COc1cc(Nc2ncc(F)c(Nc3ccc4c(n3)N(COP(=O)(O)O)C(=O)C(C)(C)O4)n2)cc(OC)c1OC,–,1.37 µM (active)
Cc1cc(C2CCCCC2)n(O)c(=O)c1,–,17.7 µM (active)
C=CC(=O)Nc1cccc(Oc2nc(Nc3ccc(N4CCN(C)CC4)cc3)ncc2Cl)c1,–,3.85 µM (active)
Cc1nc(NC(=O)N2CCCC2C(N)=O)sc1-c1ccnc(C(C)(C)C(F)(F)F)c1 (configuration not stated),–,10.9 µM (active)
NC1(c2ccc(-c3nc4ccn5c(=O)[nH]nc5c4cc3-c3ccccc3)cc2)CCC1,-10.2,–

SMILES,"activity change, negative = viability loss [%]",Potency
c1cc(N[C@@H]2CCNC2)nc(-c2cnc3ccc(-c4cn[nH]c4)cn23)c1,–,2.43 µM (active)
"Cc1c2oc3c(C)ccc(C(=O)N[C@@H]4C(=O)N[C@H](C(C)C)C(=O)N5CCC[C@H]5C(=O)N(C)CC(=O)N(C)[C@@H](C(C)C)C(=O)O[C@@H]4C)c3nc-2c(C(=O)N[C@@H]2C(=O)N[C@H](C(C)C)C(=O)N3CCC[C@H]3C(=O)N(C)CC(=O)N(C)[C@@H](C(C)C)C(=O)O[C@@H]2C)c(N)c1=O (I: T[dV]P[Sar][NMeV] / II: T[dV]P[Sar][NMeV]; ester I:1-I:C, II:1-II:C; linker I:N-II:N via Actinocin(9to1))",–,0.685 µM (active)
CCCCc1nc2cc(/C=C/C(=O)NO)ccc2n1CCN(CC)CC,–,3.06 µM (active)
CC(C)c1nn(-c2c(Cl)cccc2Cl)c2nc(Cc3ccc(OCCO)cc3)[nH]c(=O)c12,–,0.0863 µM (active)
Cc1cnc(Nc2cccc(CN3CCOCC3)c2)nc1Nc1cccc(S(=O)(=O)NC(C)(C)C)c1,–,3.06 µM (active)
Cc1cnc(Nc2ccc(CN3CCOCC3)cc2)nc1Nc1cccc(S(=O)(=O)NC(C)(C)C)c1,–,0.243 µM (active)
CCc1c2c(nc3ccc(OC(=O)N4CCC(N5CCCCC5)CC4)cc13)-c1cc3c(c(=O)n1C2)COC(=O)[C@]3(O)CC,–,21.7 µM (active)
COc1cc2c(Nc3ccc(NC(=O)c4ccccc4)cc3)ncnc2cc1OCCCN1CCOCC1,–,19.3 µM (active)
CCS(=O)(=O)c1cccc(-c2cc(C(=O)NC3CCN(C)CC3)c(C)c3[nH]c4ncc(C)cc4c23)c1,–,1.5 µM (active)
O=C(CCCCCCNC(=O)c1cnc(N(c2ccccc2)c2ccccc2)nc1)NO,–,21.7 µM (active)
CC(C)n1c(/C=C/[C@@H](O)C[C@@H](O)CC(=O)O)c(-c2ccc(F)cc2)c2ccccc21,-20.4,–
Cc1cncc2cccc(S(=O)(=O)N3CCCN(C(=O)CN)C[C@@H]3C)c12,-18.6,–
NS(=O)(=O)OC[C@@H]1C[C@@H](n2ccc3c(N[C@H]4CCc5ccccc54)ncnc32)C[C@@H]1O,–,1.72 µM (active)
COc1cc(-c2nn(C3CCC(N4CCN(C(C)=O)CC4)CC3)c3ncnc(N)c23)ccc1NC(=O)c1cc2ccccc2n1C (configuration not stated),–,1.09 µM (active)
CN(C[C@@H]1COCCO1)S(=O)(=O)Nc1ccc2ccc3ncc(-c4cnn(C)c4)cc3c(=O)c2c1,–,17.2 µM (active)
COc1cc(N2CCC(N3CCN(C)CC3)CC2)ccc1Nc1ncc(Cl)c(Nc2ccccc2S(=O)(=O)C(C)C)n1,–,6.11 µM (active)
